# Screening results as filed in PubChem BioAssay.
# VACV mCherry inh – qHTS for Stage-Specific Inhibitors of Vaccinia Orthopoxvirus: mCherry Reporter Primary qHTS; AID 720579, 2013; Vaccinia virus mCherry reporter infection, fluorescence; 0.63% of 310,000 active; Potency, µM (doses to about 36.5 µM), actives largely listed as inhibitors; calls by dose curve; tested in A549 cells; note: nearly all actives have a fitted effect of over 35% in size
# HCV inhibitor – qHTS Assay for Inhibitors of Hepatitis C Virus (HCV); Huh7.5.1 HCVcc-Cre infection, luciferase reporter, 44 h; Potency, µM (titrated, usually from 41.8 µM), actives largely listed as inhibitors; 3.4% of 340,000 active; AID 651820, 2012; active = well fitted inhibition curve with a large enough effect; inconclusive = small, poorly fitted or top-dose-only effect, or another doubt; inactive = no such curve, though single readings can be large or run the other way
#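 Reporter virus HCVcc-Cre (~0.5 moi) infects cells exposed to compound; seeding density 1,000 cells/well with 4 h settling beforehand. Luminescence, 15 sec read, taken 44 h post-infection following a 15 min RT substrate incubation.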
# MARV entry inh – qHTS for inhibitors of binding or entry into cells for Marburg Virus; 1.8% of 300,000 active; Marburg virus pseudotyped entry inhibition, cell reporter; Potency, µM (top dose mostly 37.8 µM), hits mostly inhibitors; calls by dose curve; tested in HEK293 cells
# Lassa entry inh – qHTS for Inhibitors of binding or entry into cells for Lassa Virus. 1.2% of 300,000 active. Lassa virus pseudotype entry inhibition, cell reporter. Potency, µM (titrated, usually from 37.9 µM), most hits filed as inhibitors; calls by dose curve; tested in HEK293 cells; note: nearly all actives have a fitted effect of over 50% in size
# VACV Venus inh – qHTS for Stage-Specific Inhibitors of Vaccinia Orthopoxvirus: Venus Reporter Primary qHTS; 0.46% of 330,000 active; Potency, µM (titrated, usually from 36.5 µM), actives largely listed as inhibitors; Vaccinia virus Venus reporter expression, fluorescence; AID 720580, 2013; calls by dose curve; tested in A549 cells; note: nearly all actives have a fitted effect of over 30% in size
# HCMV antiviral – qHTS Assay for inhibitors of the human cytomegalovirus (HCMV); HFF cells, HCMV-luciferase reporter, 72 h; stronger effect = lower value; activity change, negative = inhibition, % at 57.5 µM; 4.5% of 410,000 active; AID 1259415, 2018; in the data active = activity change below about -60%; inconclusive = no clear call, values can overlap the other calls; inactive = above about -39%
#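 After 16 h attachment at 37C, HFF cells received test compound and HCMV-luciferase (1 PFU/cell); reporter luminescence read 72 h later, data normalized against buffer-only and known inhibitor Salinomycin.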
# Hits are given with their value; n = inactive; u = inconclusive; x = no result given; [ ] = remark or other dose. Shown are actives, neighbours in structure and some others; about 7.8% of the full set was active somewhere.
SMILES,VACV mCherry inh,HCV inhibitor,MARV entry inh,Lassa entry inh,VACV Venus inh,HCMV antiviral
C[C@H](CO)NC(=O)[C@H](C)[C@H]1C[C@]1(C)[C@H](NC(=O)OCc1ccccc1)c1ccccc1,n,n,n,u,n,n
O=C(c1cn(C2CCCN(Cc3cc(Cl)ccc3O)C2)nn1)N1CCCCC1 (stereo not given),n,x,x,x,n,x
CCN(C(=O)[C@@H]1CCCN1C(=O)c1cccs1)c1nc2cc(Cl)ccc2s1,n,10µM,u,n,n,n
CCC(C)NC(=O)c1ccc2c(c1)N=C(C)c1cc(C)ccc1S2 (stereo not given),n,x,u,n,n,-72
COc1ccc(Cl)cc1NC(=O)c1cc(C)nn1-c1ccccc1,n,x,n,n,n,n
CN(C)C(=O)c1ccc(NC(=O)COc2cccc3c2OC(C)(C)C3)cc1,n,u,n,n,n,-100.9
Cc1cc(C)n(CCNC(=O)c2cc(COc3ccc4ncccc4c3)on2)n1,x,u,x,x,x,n
O=C(Nc1cccc([N+](=O)[O-])c1)c1cc2ccccc2cc1O,u,5.6µM,x,x,u,-101
Cc1ccc2nc(-c3ccc(NC(=O)c4ccco4)cc3)[nH]c2c1,x,u,u,u,x,n
O=C1/C(=C\c2cc(Cl)c(O)c(Cl)c2)SC(=S)N1Cc1ccccc1,n,u,6.3µM,4µM,n,-99
CCc1ccc(NC(=O)CCS(=O)(=O)c2ccc(Br)cc2)cc1,x,n,x,x,x,-62
COc1cc2c(cc1OC)C(COc1ccc([N+](=O)[O-])cc1)N(C(C)=O)CC2 (stereo not given),x,10µM,x,x,x,n
Cc1ccc(C)c(N2CCN(C(=O)CCCN3C(=S)NC(C)(C)CC3C)CC2)c1 (stereo not given),n,10µM,u,u,n,-64
C=CCn1c(SCC(=O)NCc2ccco2)nnc1-c1cccc(N(C)C)c1,n,x,x,x,n,x
Cc1ccc(S(=O)(=O)c2c(N)n(/N=C/c3ccco3)c3nc4ccccc4nc23)cc1C,n,u,7.08µM,n,n,u
O=C1c2ccccc2C(=O)N1OS(=O)(=O)c1ccc(F)cc1,x,n,x,x,x,n
CCC(=O)c1cc(F)c(N2CCN(S(=O)(=O)c3ccc(C)cc3)CC2)cc1C,n,13µM,u,n,n,n
CCn1cc(CN2Cc3ccccc3OC(c3ccccc3OC)C2)c(C)n1 (stereo not given),n,x,x,x,n,x
CCCC(=O)N1CCN(c2nc3ccc(CC)cc3s2)CC1,x,n,x,x,x,n
Cc1ccc(Nc2nc(NCc3ccco3)nc3nccnc23)cc1Cl,n,x,x,x,n,x
O=C(COc1ccc(/C=N/NC(=O)c2cc3ccccc3o2)cc1Br)Nc1ccccc1,u,u,u,u,u,-100
Cc1ccc(C(=O)Nc2ccc3oc(-c4cccnc4)nc3c2)c(Cl)c1,n,x,n,n,n,n
O=C(Nc1ccc(-c2nc3ccccc3o2)cc1)c1cccnc1,u,u,u,n,u,n
CCC1CN(CCNC(=O)c2cn3cc(C)ccc3n2)Cc2cc(OC)ccc2O1 (stereo not given),n,x,x,x,n,x
CCCCOc1ccc(CN=C(N)N)cc1Cl,x,10µM,x,x,x,n
SMILES,VACV mCherry inh,HCV inhibitor,MARV entry inh,Lassa entry inh,VACV Venus inh,HCMV antiviral
O=C(Nc1ccc(Cl)c(Cl)c1)Nc1ccc(N2CCCC2)c(S(=O)(=O)Nc2ccccc2Cl)c1,13µM,u,u,8.9µM,11µM,-99
Cc1ccccc1NC(=O)CCS(=O)(=O)c1ccc(Br)cc1,x,n,x,x,x,n
Cc1nc(Sc2ccc(Br)cc2)c(C#N)c(C)c1[N+](=O)[O-],n,u,u,u,n,-77
Cc1cccc(C)c1OCCn1nc(C(=O)O)c2ccccc2c1=O,x,n,10µM,6.3µM,n,n
O=C(N/N=C\c1cccc(F)c1)c1ccc(-c2ccccc2)cc1,n,n,n,n,n,n
COc1ccc(/C=C/C(=O)c2ccc3c(c2)OCO3)cc1OC,n,n,u,n,n,u
Cc1ccc(-n2nc3cc(C)c(NC(=O)COc4ccccc4)cc3n2)cc1,n,x,x,n,n,n
CC(=O)OC1CC(OC2C(O)CC(OC3C(O)CC(OC4CCC5(C)C(CCC6C5CCC5(C)C(C7=CC(=O)OC7)C(O)CC65O)C4)OC3C)OC2C)OC(C)C1OC1OC(CO)C(O)C(O)C1O (stereo not given),0.28µM,u,0.18µM,u,0.28µM,-101
COc1cccc(NC(=O)c2nnn(Cc3ccc(OC)c(Br)c3)c2N)c1,n,x,n,n,n,n
CCOC(=O)C1CCN(S(=O)(=O)c2cc3c4c(c2)CC(=O)N4CCC3)CC1,n,x,x,n,n,n
CCOc1ccc(/C=N/NC(=O)c2ccccc2C)cc1CN1CC2CC(C1)c1cccc(=O)n1C2 (stereo not given),n,u,n,x,n,n
CCO[C@@H]1c2c(ccc3ccc(=O)oc23)OC(C)(C)[C@@H]1O,n,n,x,x,n,n
CN(C)S(=O)(=O)c1cccc(C(=O)NC2CCCc3ccccc32)c1 (stereo not given),n,n,n,n,n,n
COc1cc2c(cc1OC)C(=O)C(CC1CCN(Cc3ccccc3)CC1)C2 (stereo not given),n,1.41µM,x,x,n,n
COc1cc(C)c(NC(=O)COc2cccc3c2OC(C)(C)C3)cc1OC,x,10µM,x,x,x,x
Cc1cccc(OCCSc2nc3ccc(NC(=O)COc4ccccc4F)cc3s2)c1,n,x,n,n,n,u
O=C1Nc2ccccc2/C1=C/c1nc2ccccc2c(=O)n1-c1ccc(O)cc1,n,u,u,u,n,u
CCn1cc[n+](C)c1P(c1ccccc1)c1ccccc1,x,n,x,x,x,-76
COc1ccccc1OCc1ccc(C(=O)N2N=C(C(F)F)CC2(O)C(F)F)o1 (stereo not given),n,n,n,n,n,n
Cc1ccc(C)c(S(=O)(=O)c2nnn3c2nc(Nc2ccc(C)c(C)c2)c2ccccc23)c1,n,x,n,x,n,n
O=C(Nc1ccc(F)cc1)Nc1ccc(N2CCCC2)c(S(=O)(=O)Nc2ccccc2Cl)c1,11µM,6.3µM,7.9µM,7.3µM,11µM,-100
COc1ccc(-c2ccc3c(c2)[C@@H]2C[C@H](N(C)C(=O)Nc4ccccc4)[C@H]([C@H](C)O)C(=O)N2CC3)cc1,u,2µM,x,x,u,n
Cc1cc(/C=N/NC(=O)CC#N)c(C)n1-c1ccc([N+](=O)[O-])cc1,n,n,n,n,n,-91.1
O=S(=O)(Nc1cc(Sc2cccc3cccnc23)c(O)c2ccccc12)c1ccccc1,x,u,u,18µM,x,-100
Cc1nccc2c1[nH]c1ccccc12,n,u,u,n,n,n
